Screens: PubChem BioAssay, National Center for Advancing Translational Sciences (NCATS)
Cycloheximide cs – affects cycloheximide protein synthesis inhibition readout, counter-screen; max response, %; cell reporter, cycloheximide protein synthesis inhibition counterscreen; AID 2314; hit rate 12% among 300,000; in the data active = max response mostly above about 13%, no sharp cut-off; inactive = mostly below about 14%; note: read at 38.3 µM for the half of the compounds with a filed dose; 0% is about no effect
LmPK inh – LmPK (Leishmania mexicana) enzyme inhibition; Q27686; purified LmPK, Kinase-Glo ATP luminescence, 1 h; Potency, µM (doses to about 57.5 µM), for the others: top-dose activity change, negative = inhibition, most hits filed as inhibitors; hit rate 0.37% among 290,000; note: potency is the fitted concentration of half-maximal effect; % is set by controls: 0 for no effect and ±100 for the full control effect
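Screened at intermediate enzyme activity to detect both inhibitors and activators: LmPK at 0.1 nM, with a 0.5 nM enzyme column as activation reference. PEP 0.5 mM, ADP 0.1 mM; ATP detected by luminescence after 1 h.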
Giardia FBPA inh – inhibitors of Giardia lamblia fructose-1,6-bisphosphate aldolase | A8B2U2 | purified Giardia FBPA | Potency, µM (doses to about 59.6 µM), for inactives: top-dose activity, negative = inhibition, usual class: inhibitors | hit rate 0.71% among 290,000 | AID 2451; note: potency is the fitted concentration of half-maximal effect; % is set by controls: 0 for no effect and ±100 for the full control effect; nearly all actives have a fitted effect of over 55% in size
Target sequence (A8B2U2 whole entry, looked up): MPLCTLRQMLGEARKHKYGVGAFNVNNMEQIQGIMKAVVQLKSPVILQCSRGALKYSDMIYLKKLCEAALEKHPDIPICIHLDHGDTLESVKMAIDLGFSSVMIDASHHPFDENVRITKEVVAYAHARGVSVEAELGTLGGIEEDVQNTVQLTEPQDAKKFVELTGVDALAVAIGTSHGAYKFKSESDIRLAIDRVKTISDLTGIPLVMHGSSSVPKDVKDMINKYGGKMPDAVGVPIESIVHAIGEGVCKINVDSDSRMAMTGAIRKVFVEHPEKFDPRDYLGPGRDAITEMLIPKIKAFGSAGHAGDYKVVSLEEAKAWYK
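40 nM FBPA preincubated 10 min at RT with compound (up to 57.5 uM final), then substrate plus GAPDH/TPI/NAD/arsenate coupling and diaphorase/resazurin added. Fluorescence read after 20 min at RT, 525/598 nm.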
Shiga inhibitor – Shiga toxin inhibition | Vero cells, Shiga toxin protein synthesis inhibition reporter | inhibition, % at 38.7 µM | hit rate 9.2% among 290,000; in the data active = inhibition mostly above about 28%, no sharp cut-off; inactive = mostly below about 43%; note: 0% is about no effect
RE007 growth inh – less growth of the S. pombe RE007 Vpr strain; S. pombe RE007 Vpr strain, BacTiter-Glo ATP luminescence, 24 h; hit rate 0.21% among 360,000; Potency, µM (highest dose often 92.2 µM), for the others: top-dose activity change, negative = less growth, usual class: inhibitors; active = well fitted falling curve with a large enough effect; inconclusive = small, poorly fitted or top-dose-only effect; inactive = no such curve, though single readings can be large or run the other way; note: potency is the fitted concentration of half-maximal effect; % is set by controls: 0 for no effect and ±100 for the full control effect; nearly all actives have a fitted effect of over 50% in size
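Fission yeast RE007 carrying one integrated HIV-1 vpr copy, seeded at OD 0.01 in PMG+AL medium with 23 nL pinned compound. Grown 24 h at 30 degrees; viability read by BacTiter-Glo luminescence after 5 min.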
TbPYK inhibitor – inhibitors of Trypanosoma brucei pyruvate kinase; Q57TT1; TbPYK enzyme, Kinase-Glo Plus ATP luminescence, 45 min; Potency, µM (doses to about 76.8 µM), for inactives: at the highest dose activity, negative = inhibition, hits mostly inhibitors; hit rate 0.12% among 410,000; AID 624173; note: potency is the fitted concentration of half-maximal effect; % is set by controls: 0 for no effect and ±100 for the full control effect; nearly all actives have a fitted effect of over 50% in size
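T. brucei PYK with substrate was exposed to pin-transferred compounds across a concentration series, then started with 130 uM ADP (final). After 45 min at room temperature, Kinase-Glo Plus luminescence was read, normalized and curve-fitted.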
An asterisk follows results filed as active; ? = inconclusive; / = not tested or not shown; [ ] = another dose, or the depositor's remark. The sample as a whole holds a higher share of hits than the screen did. Unless noted, calls come from the whole dose curve; as a rule, active = well fitted curve in the direction sought with a large enough effect; inconclusive = small, poorly fitted or top-dose-only effect, or another doubt; inactive = no such curve, though single readings can be large; an effect the other way counts as inactive or inconclusive.

SMILES | Cycloheximide cs | LmPK inh | Giardia FBPA inh | Shiga inhibitor | RE007 growth inh | TbPYK inhibitor
Cc1ccccc1-c1nnc(-c2ccc(Br)cc2)o1 | 21* | 2% | 0% | 53 | -18% | -18%
O=C(Nc1cccn(Cc2ccc(F)cc2)c1=O)NC1CCCCC1 | -3 | 1% | -10% | 18 | 0% | -2%
CCCc1nc2oc3ccccc3c(=O)c2c(=O)n1-c1ccc(C)cc1 | 36* | 2% | -4% | 66* | 5% | 2%
O=C(Cc1cccs1)N=Nc1c(O)[nH]c2ccccc12 | 56* | 0% | -10% | 85* | 16% | 0%
Cc1ccc(C(=O)OCc2nnc(-c3ccccc3)o2)s1 | / | / | / | / | -28% | -2%
O=C(CSc1ncnc2scc(-c3ccc(F)cc3)c12)c1ccc2c(c1)OCCO2 | 16* | 0% | 14% | 15 | -2% | -4%
Oc1cccc(C=NCc2ccccc2)c1 | -3 | 2% | 3% | -17 | 11% | 16%
O=C(Nc1ccc([N+](=O)[O-])cn1)C1CC2CCC1C2 (configuration not stated) | 13 | -3% | -1% | 17* | 6% | -3%
CCOc1ccc2nc(NC(=O)c3nc(SC(C)C)ncc3Cl)sc2c1 | / | / | / | / | / | 3%
CC(=O)Nc1ccc(C(=O)OCC(=O)/C(C#N)=C(\C)N)cc1 | 25* | 12% | -1% | 16 | 3% | 1%
CNS(=O)(=O)c1ccc(NC(=S)Nc2ccc3c(c2)OCO3)cc1 | 29* | 2% | -27% | 55* | 14% | -15%
CCc1nc(Nc2cccc(OC)c2)c2oc3ccccc3c2n1 | 22* | -3% | -17% | 27 | 15% | 2%
O=C(CNCCC1=CCCCC1)Nc1ccc(N2CCCCCC2)cc1 | 16* | -1% | ? | 21 | 3% | -9%
O=C(CN1C(=O)COc2ccc(S(=O)(=O)N3CCCCCC3)cc21)Nc1cccc(Cl)c1 | / | / | / | / | / | -3%
CCN1CCCC1CNC(=O)c1cc(COc2ccc(C)c(C)c2)on1 (configuration not stated) | 32* | -3% | -17% | 53* | -1% | -4%
COc1ccc(OC)c(S(=O)(=O)N/N=C\c2ccc3c(c2)OCO3)c1 | 44* | 1% | -12% | 73* | 8% | -2%
CCOc1ccc(N2C(=O)c3cccnc3C2Nc2ccc(Cl)cc2)cc1 (configuration not stated) | 2 | 2% | -1% | -1 | 2% | 3%
Cc1nc(SCC(=O)N(CC(C)C)C2CCS(=O)(=O)C2)c(C#N)c(C)c1C (configuration not stated) | / | / | / | / | -18% | -9%
COCCCn1c(SCC(=O)NC2CCCC2)nnc1-c1ccco1 | -2 | 5% | 6% | -12 | 11% | -4%
O=C(NC1CC1)c1cc2cc(Br)ccc2s1 | 38* | -7% | 2% | 51* | -18% | 0%
Cc1c(O)ccc(/C=N/Nc2ncccc2[N+](=O)[O-])c1O | 32* | -5% | 16% | 141* | ? | -13%
O=C1CCC(=O)N1CO | / | / | / | / | / | 2%
O=C(NCCC1=CCCCC1)NC1CCCCC1 | 45* | -4% | 0% | 72* | 33% | -6%
CCOC(=O)C1(CCc2ccccc2)CCN(C(=O)CCc2cnccn2)CC1 | 24* | -2% | 2% | 55* | -9% | -7%
CCCCOc1ccc(C(=O)OCC(=O)N2CCCCCC2)cc1 | / | / | / | / | 5% | -11%
SMILES | Cycloheximide cs | LmPK inh | Giardia FBPA inh | Shiga inhibitor | RE007 growth inh | TbPYK inhibitor
CC1=C(C(=O)N2CCCCCC2)CC(CC(=O)NC2CCCC2)C(=O)N1CCC1=CCCCC1 (configuration not stated) | / | / | / | / | -11% | -1%
N#CCCn1c(=O)c(-c2ccc(Cl)cc2)nc2cnc(N3CCNCC3)nc21 | / | / | -8% | / | / | /
O=C(Nc1nc(-c2ccccc2)cs1)c1cccs1 | 88* | 5% | -7% | 123* | ? | -7%
CC(=O)c1cc(-c2ccccc2)n(CCC(=O)Nc2ccc(C(C)C)cc2)c1C | / | / | / | / | / | 2%[15.4 µM]
C=C1C(=O)[C@]23[C@H](O)[C@H]1CC[C@H]2[C@@]12COC3(O)[C@H](O)[C@@H]1C(C)(C)CC[C@@H]2O | -5 | / | 11% | -15 | / | /
Cc1cc(C)cc(C(=O)N(C)[C@H](Cc2ccc(-c3ccccc3)cc2)C(=O)N[C@@H](Cc2c[nH]c3ccccc23)C(=O)O)c1 | -3 | / | 0% | -4 | / | /
O=C(c1ccc(-c2ccccc2)cc1)C1CCCN(Cc2ccncc2)C1 (configuration not stated) | 48* | 1% | -9% | 53 | 3% | -6%
CCCCNC(=O)C1(C)CCN1C(=O)c1oc2ccccc2c1C (configuration not stated) | / | / | / | / | 8%[18.4 µM] | 0%
COc1cccc2sc(Nc3nc(-c4cc5ccccc5oc4=O)cs3)nc12 | 9 | 2% | -11% | 17 | -11% | -9%
COc1cccc(C2C(=O)c3ccccc3C2=O)c1 | -2 | -1% | -20% | 32 | 1% | 4%
C/C(=N/NS(=O)(=O)c1ccc(Cl)cc1)c1cccc(NC(=O)c2ccc(Cl)cc2Cl)c1 | 33* | 1% | 3% | 84* | -1% | -21%
O=C(NC1CC1)c1ccc(N2CCCCC2)c([N+](=O)[O-])c1 | 17* | -6% | / | 79* | 18% | -1%
Cc1cccc(-n2nnc(-c3nc(-c4ccccc4)no3)c2N)c1C | / | / | / | / | / | 5%
Cc1cc(C(=O)Nc2ccc3ccccc3c2)oc1C | 30* | -13% | -8% | 127* | ? | 4%
CCOC(=O)c1c(C)oc2c1c1c(c3ccccc32)OCN(Cc2cccnc2)C1 | 77* | 0% | 5µM* | 131* | -3% | -3%
Cc1cc(C(=O)Nc2ccc(F)c(Cl)c2)on1 | 19* | -3% | 6% | 6 | 1% | -2%
C=CCn1cccc(C(=O)Nc2ccc(OC)cc2)c1=O | 48* | -9% | 1% | 62* | -6% | -5%
O=[N+]([O-])c1cccc(/C=N/N=C\c2ccccc2)c1 | 36* | 3% | 0% | 56* | -10% | 1%
CC(=O)Cc1nsc(NC(=O)c2ccc(-c3cccc(C(F)(F)F)c3)o2)n1 | -2 | -5% | 2% | -4 | -5% | 5%
COc1cccc(C2CC(=O)Nc3cc4c(cc32)OCCO4)c1OC (configuration not stated) | / | / | / | / | / | -2%
Cc1ccc(CC(=O)Nc2nc3c(s2)CCCC3)cc1 | 26 | -11% | -1% | 46 | -29% | 1%
Cc1cccc(Cn2ncc(Cl)c(Cl)c2=O)c1 | 24* | 1% | -1% | 32 | -27% | 0%
COc1ccccc1OCC(=O)NNC(=O)c1cccs1 | 4 | -4% | 6% | 15 | / | -13%
CC(=O)Oc1ccc(-c2csc(Nc3cccc(C)n3)n2)cc1 | 45* | -9% | 4% | 91* | -14% | 4%
O=C(NCc1ccco1)Nc1ccc2snnc2c1 | 8 | 19% | 1% | 17 | -17% | 2%
CCc1ccc(-c2nc(NC(=S)NC(=O)c3cccs3)sc2C)cc1 | -1 | 3% | -14% | -5 | 2% | 0%
